Experimental data taken from PubChem BioAssay AID1285 (Columbia University Molecular Screening Center, 2008).
The whole screen tested about 190,000 compounds, of which about 1,600 (0.84%) were called active.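 The calls were made as follows: active = inhibition above a set limit, derived from the sample mean plus 3 SD (cut at about 45% in these data); inconclusive = one replicate passes the limit while the other fails; inactive = the rest.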 Shown is part of a subset that was picked to be rich in actives.

experiment: APP 5'UTR translational reporter suppression – APP 5'UTR luciferase, SH-SY5Y cells, primary screen (AID 1285); settings: SH-SY5Y APP 5'UTR-luciferase reporter, luminescence; at 2 µM; stronger effect = higher value

inhibition, inactive:
O=c1c([N+](=O)[O-])cccn1Cc1ccc(F)cc1Cl -2.2%
O=C(Nc1ccc(N2CCOCC2)cc1)c1ccc2c(c1)OCO2 -48.7%
COc1ccc(OCC(=O)NNC(=O)c2cccc(C)c2)cc1 -16.1%
COc1cccc(CNCCc2c[nH]c3ccccc23)c1OCc1ccccc1F -3.5%
Cc1cc(/C=N/NC(N)=O)c(C)n1C1CCCCC1 -4.6%
COCCOC(=O)C1=C(C)NC(=O)CC1c1cc2c(cc1Br)OCO2 (stereo unspecified) 3.7%
CC(=O)N1CC(C)c2scc(C)[n+]2-c2ccccc21 (stereo unspecified) -17.2%
Cc1cc(NC(=O)COC(=O)COc2ccc(Cl)cc2C)c([N+](=O)[O-])cc1C 8.7%
COc1ccc(CC(=O)N/N=C(\C)c2ccccn2)cc1 23.4%
COC(=O)c1c(C)oc2ccc(N(C(=O)Oc3ccccc3)S(=O)(=O)c3ccccc3)cc12 0.2%
COc1ccc(CC(=O)NC(C)CCc2ccccc2)cc1 (stereo unspecified) 18.8%
C/C(=N\N)c1c(-c2ccccc2)c2cc(Br)ccc2[nH]c1=O -3.6%
O=C(CC1SC(=Nc2ccccc2F)N(CCN2CCOCC2)C1=O)Nc1ccc(F)cc1F (stereo unspecified) -19.1%
CN(C(=O)CSc1nnc(N)s1)c1c(N)n(Cc2ccccc2)c(=O)[nH]c1=O -12.7%
COc1cc2c(cc1/C=C1/NC(=O)N(c3ccccc3)C1=O)OCO2 -15.4%
O=C(N/N=C/c1c(Cl)[nH]c2ccccc12)c1sc2ccccc2c1Cl -4.8%
Cc1cc(N2CCOCC2)nc2ccc(NC(=S)N3CCN(Cc4ccccc4)CC3)cc12 -3.7%
CC(C)(C)NC(=O)NC(=O)COC(=O)C1(C)CC1(Cl)Cl (stereo unspecified) 12.7%
CCOC(=O)C1=C(C)Nc2nc3ccccc3n2C1c1cccs1 (stereo unspecified) 6.6%
CSc1ccc(C(=O)C2CCCN(C(=O)c3ccc(C)nc3)C2)cc1 (stereo unspecified) -16.6%
O=C(COc1ccccc1F)NC1CC1 -9.1%
COc1ccc(Cc2n[nH]c(=S)n2NC(=O)Nc2ccc(C)cc2)cc1 -47.2%
O=C(O)c1ccc(N/N=C/c2cn(-c3ccccc3)nc2-c2cccs2)cc1 -140%
O=[N+]([O-])c1cccc(/C([O-])=C(/C(=S)Nc2ccccc2F)[n+]2ccccc2)c1 -11.7%
Cc1nc(-c2ccc(Cl)cc2)sc1C(=O)CBr 5.2%
CCOC(=O)c1c(C)[nH]c(=S)c(C#N)c1-c1ccccc1 17.1%
Cc1oc2c(c1C(=O)N1CCOCC1)C(=O)c1ccccc1C2=O 2.1%
Cc1ccc(OCC(=O)N/N=C/c2ccncc2)cc1 0.8%
CC1=NCCN1S(=O)(=O)c1cccc([N+](=O)[O-])c1 11.4%
CCN(Cc1ccccc1)S(=O)(=O)c1cc(C(=O)O)ccc1OC -51.9%
Cn1c(CCC(=O)Nc2ccccc2F)nnc1SCC(=O)Nc1ccccc1Cl -2.1%
CC(C)CC(=O)NC(=S)Nc1ccc(F)cc1F -8.3%
COc1ccc(C2CC(=O)Nc3cc(C)c(C)cc32)c(OC)c1OC (stereo unspecified) -0.3%
OCCC1CN(Cc2cccc(O)c2)CCN1CCc1ccccc1 (stereo unspecified) 1%
Cc1ccc(/C=N\n2c(-c3ccccc3)n[nH]c2=S)s1 -4%
COc1cccc(/C(C)=N/Nc2ncc(Cl)cc2Cl)c1 -24.9%
O=C(Cc1cccs1)N/N=C/c1ccc(OCc2ccccc2)cc1 5.4%
CC(Sc1nnnn1C)C(=O)NC(=O)NC1CCCCC1 (stereo unspecified) -31%
Cc1ccccc1C1CC(c2cccs2)=NN1S(C)(=O)=O (stereo unspecified) 17.8%
C[N+]1(CC(O)COc2ccccc2)CCN(C(=O)c2ccc([N+](=O)[O-])cc2)CC1 (stereo unspecified) 0.3%
O=C(COc1cc(Cl)c(Cl)cc1Cl)NCCc1ccccn1 1.4%
Clc1ccc(N/N=C/c2cccs2)nn1 -17.2%
C=CCn1c(SCc2ccc(Cl)c(Cl)c2)nnc1C(CO)NC(=O)c1ccc(OC)cc1 (stereo unspecified) -13.3%
O=C(NCc1ccc2c(c1)OCO2)c1ccc2c(c1)C(=O)N(CC1CCCO1)C2=O (stereo unspecified) 3.9%
COc1ccc(NC(=S)NCCNC(C)=O)cc1 -0.5%
CCOC(=O)c1ccc(N2C(=O)CC(N3CCN(C(=O)c4ccccc4)CC3)C2=O)cc1 (stereo unspecified) -5.3%
CCN(CC)CCCNC(=O)Cn1cnc2sc(C)c(S(=O)(=O)N3CCN(c4ncccn4)CC3)c2c1=O -10.4%
O=C(COC(=O)c1cnc(Cl)c(Cl)c1)NCc1ccco1 6.8%
CC1=NN(C(=O)CCc2ccccc2O)C(O)(C(F)(F)F)C1 (stereo unspecified) 8.6%
Cc1cc(Oc2ccc(Cl)cc2)nc(SCC(=O)c2ccccc2)n1 -11.5%
O=C(Nc1ccon1)c1sc2ccccc2c1Cl -68.6%
O=S(=O)(NCCc1ccncc1)c1ccccc1 16.4%
CCN(C(=O)CN1CCN(Cc2ccccc2)CC1)c1c(N)n(Cc2ccccc2)c(=O)[nH]c1=O -17.3%
COc1cccc(CC(=O)N2CCCC(CCC(=O)N3CCN(c4ccccn4)CC3)C2)c1 (stereo unspecified) -8.5%
O=C(NCc1ccco1)C(=O)c1cn(CC(=O)N2CCCCCC2)c2ccccc12 -1.5%
CN1CCC(=NNC(=O)c2ccc(N(Cc3ccc(Cl)cc3)S(C)(=O)=O)cc2)CC1 -0.2%
CCCCn1nc(C(=O)Nc2ccc(S(=O)(=O)Nc3ncccn3)cc2)c2ccccc2c1=O -36.5%
CC(=O)Nc1cccc([N+](=O)[O-])c1 -68.1%
O=C(COc1ccc(Cl)cc1[N+](=O)[O-])N1CCCCC1 -4%
CCOc1ncccc1C(=O)OCC(=O)NC1CC1 17%
O=S1(=O)CCC(NC(=S)SCc2ccccc2Br)C1 (stereo unspecified) 0.3%

inhibition, active:
CCOC(=O)c1cnc(-n2nc(C)cc2C)nc1NNc1cc(C)nc(-c2ccccc2)n1 72.1%
CCNC(=O)CCc1nc(-c2ccc(C(C)(C)C)cc2)no1 51.8%
CC(=O)c1ccc(Oc2cc(C)nc(-n3nc(C)cc3C)n2)cc1 93.7%
C=CCn1c(C)cc(C2=NNC(=NCC)SC2)c1C 69.1%
CCOc1cc(C(=O)N2CCc3cc(OC)c(OC)cc3C2)ccc1OC(F)F 94.6%
O=C1/C(=C\c2cccnc2)CN(Cc2ccccc2)C/C1=C\c1cccnc1 97.1%
Cc1ccccc1OCCOc1ccc([N+](=O)[O-])cc1/C=N/n1cnnc1 45.2%
CCOC(=O)N1CCN(S(=O)(=O)c2ccc(C(=O)Nc3ccc(F)cc3F)cc2)CC1 92.2%
CCCC(=O)Nc1nc2ccc(NC(=O)c3c(F)c(F)c(OC)c(F)c3F)cc2s1 88.8%
C[C@@H]1C[C@@H]2O[C@H]2/C=C\C=C\C(=O)Cc2c(Cl)c(O)cc(O)c2C(=O)O1 95%
Cc1c(/C=N\NC(=O)c2cc3ccccc3o2)c2ccccc2n1C 78%
CSc1nc(N(C)NC(=O)c2cccc(C)c2)c2ccccc2n1 96.7%
CCn1c(CNC(=O)c2ccc(OC)c(OC)c2)nnc1SCC(=O)Nc1ccccc1 45.9%
COc1ccc(NC(=O)/C(Cl)=C(/Cl)S(=O)Cc2ccc(C)cc2)cn1 (stereo unspecified) 91.7%
CSc1nc(-c2ccccc2)nc(C(Cl)Cl)n1 48.7%
